Source: PubChem
RXFP1 agonist: agonists of human relaxin receptor RXFP1 | HEK293T-RXFP1 cAMP TR-FRET, 30 min; response scale: percent of porcine relaxin response, buffer zero | Potency, µM (titrated, usually from 57.5 µM), without a hit: at the top dose activation, actives largely listed as activators | Q9HBX9 | 0.3% of 370,000 active | AID 2676; active = well fitted activation curve with a large enough effect; inconclusive = small, poorly fitted or top-dose-only effect; also: potency is read from the fitted curve at half-maximal effect; % is scaled to controls: 0 for no effect and ±100 for the full control effect; nearly all actives have a fitted effect of over 60% in size
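HEK293 cells stably expressing RXFP1, treated 30 min at 37C with compounds plus PDE4 inhibitor Ro 20174; cAMP measured by HTRF TR-FRET. Normalized to buffer and 29 nM porcine relaxin; EC50 by Hill fit.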
gsp ag: agonists of gsp mutant (McCune-Albright syndrome); gsp mutant cells, cAMP HTRF, 30 min; Potency, µM (highest dose often 76.9 µM), inactives show top-dose activation (cAMP increase), most hits filed as activators; 0.13% of 340,000 active; active = well fitted activation curve with a large enough effect; inconclusive = small, poorly fitted or top-dose-only effect, or another doubt; inactive = no such curve, though single readings can be large or run the other way; cell line not stated here;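 also: phosphodiesterase inhibitor Ro 20-1724 added with compounds to block cAMP breakdown; potency is read from the fitted curve at half-maximal effect; nearly all actives have a fitted effect of over 60% in size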
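Cells in DMEM/10% FBS with G418 were pretreated with compounds in DMSO plus […] (300 uM stock) for 30 min at 37C. cAMP was measured by HTRF (cAMP-d2 plus anti-cAMP antibody-K) after 30 min at room temperature.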
gsp antagonist: antagonizes gsp, the McCune-Albright syndrome mutation. Potency, µM (doses to about 76.9 µM), inactives show top-dose activity change, negative = inhibition, usual class: inhibitors. 0.4% of 340,000 active. gsp-mutant cells, cAMP HTRF, 30 min; calls by dose curve; cell line not stated here;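 also: intracellular cAMP measured with PDE inhibitor Ro 20-1724 present during compound exposure; potency is read from the fitted curve at half-maximal effect; % is scaled to controls: 0 for no effect and ±100 for the full control effect; nearly all actives have a fitted effect of over 65% in size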
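G418-selected cells were plated in DMEM/10% FBS for 16-24 h at 37C, then treated with compounds plus the PDE inhibitor […] (300 uM solution added) for 30 min at 37C. Intracellular cAMP was measured by HTRF after 30 min lysis at room temperature.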
RXFP1 antag: RXFP1 (human) relaxin receptor antagonism. activity change, negative = inhibition, % at 57.5 µM. HEK293-RXFP1, relaxin-stimulated cAMP HTRF, 30 min; stronger effect = lower value. 0.59% of 350,000 active. AID 1259400;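 active = activity change of -60% or lower, but not beyond a set lower limit; inconclusive = change between -60% and -40%, or beyond the set limit; inactive = change above -40%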; also: % is scaled to controls: 0 for no effect and ±100 for the full control effect
TSHR antag: antagonists of human thyroid stimulating hormone receptor; P16473; 0.2% of 330,000 active; TSHR-expressing cells, TSH-stimulated cAMP HTRF, 2 h; stronger effect = lower value; activity change, negative = inhibition, % at 11.5 µM;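 active = activity change below a set negative limit, meaning inhibition stronger than a set level, cut at about -70% in these data; inconclusive = activity change between two set negative limits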; also: % is scaled to controls: 0 for no effect and ±100 for the full control effect
Target sequence (P16473 whole entry, looked up): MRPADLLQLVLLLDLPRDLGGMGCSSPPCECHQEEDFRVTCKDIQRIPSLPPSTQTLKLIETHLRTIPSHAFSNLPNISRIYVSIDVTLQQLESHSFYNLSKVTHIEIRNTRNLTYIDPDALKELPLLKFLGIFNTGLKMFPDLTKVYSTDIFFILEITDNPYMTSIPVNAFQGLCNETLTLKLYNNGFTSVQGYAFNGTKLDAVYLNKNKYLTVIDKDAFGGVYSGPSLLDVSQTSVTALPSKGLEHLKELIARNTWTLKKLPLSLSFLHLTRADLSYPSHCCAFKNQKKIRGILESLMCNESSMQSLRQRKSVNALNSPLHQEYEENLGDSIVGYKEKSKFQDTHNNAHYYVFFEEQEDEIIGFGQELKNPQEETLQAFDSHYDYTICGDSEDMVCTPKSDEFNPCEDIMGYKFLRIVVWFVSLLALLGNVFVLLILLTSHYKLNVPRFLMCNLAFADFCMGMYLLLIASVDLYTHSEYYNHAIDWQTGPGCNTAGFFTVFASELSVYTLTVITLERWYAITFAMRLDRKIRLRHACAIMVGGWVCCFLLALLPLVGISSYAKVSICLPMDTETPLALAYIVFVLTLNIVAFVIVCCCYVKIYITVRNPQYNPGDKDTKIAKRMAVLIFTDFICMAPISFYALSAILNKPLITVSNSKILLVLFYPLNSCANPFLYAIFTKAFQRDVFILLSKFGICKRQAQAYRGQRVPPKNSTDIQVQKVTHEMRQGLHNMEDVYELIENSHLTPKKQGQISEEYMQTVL
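Antagonism was scored as loss of TSH-driven cAMP in TSHR cells, stimulated with 4nM TSH (EC80) for 2 hours at 37 deg C and detected by homogeneous HTRF competition immunoassay.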
Starred values were filed as active, the others as inactive; ? = inconclusive; . = not tested or not shown; + = active, no number; ! = a repeat was not active; [ ] = remark or other dose. An excerpt weighted towards active compounds, which were near 1% of everything screened.

SMILES	RXFP1 agonist	gsp ag	gsp antagonist	RXFP1 antag	TSHR antag
Cc1nc(C)c(CC(=O)N2CCc3c([nH]c4ccccc34)C2c2ccccn2)s1 (stereo not given)	1.1%	20.7%[15.4 µM]	-3.8%	-75.4*	9.4
CCOc1ccccc1NC(=O)c1nc(S(=O)(=O)Cc2cccc(C)c2)ncc1Cl	-0.1%	?	-24.4%	-4.3	-82.8*
O=C(NCCc1ccccc1)c1ccc2nc(-c3ccco3)c(-c3ccco3)nc2c1	1.6%	13.1%	2.5%	-6.1	8.7
Clc1cccc(CN2CCc3c([nH]c4ccccc34)C2)c1	2.3%	-315.2%	2.8%	-63.8*	-8.6
CCCCS(=O)(=O)c1oc(-c2cccs2)nc1S(=O)(=O)c1ccc(F)cc1	0.7%	.	.	-76.3*	.
COc1ccc(-c2noc(N3CCN(c4cccc(C)c4C)CC3)n2)cc1OC	0.1%	.	.	-34.6	.
CCOc1ccc(/C(O)=C2/C(=O)C(=O)N(CCCN3CCOCC3)C2c2ccc(C)cc2)cc1C (stereo not given)	27.3%	39.1%	11.2µM*	-0.7	1.9
COc1ccc(/C=C/C(=O)NNC(=O)c2cc(C)oc2C)cc1	3.0%	-0.7%[15.4 µM]	4.6%	-61.9*	-3.6
Cc1ccc(CN(C)c2nc(-c3cccnc3)nc3ccccc23)o1	3.4%	-22.5%[15.4 µM]	-5.9%	-26.8	-3.6
O=C(CSCc1c(F)cccc1Cl)NCc1cccnc1	-0.3%	-44.8%	18.3%	.	38.1
O=c1oc(C2(O)CCCCC2)cc2ccc(Br)cc12	4.1%	.	5.5%	.	-11.8
O=C1CCSC2(C(=O)N(Cc3ccc(F)cc3)c3ccccc32)N1c1cccc(F)c1 (stereo not given)	-1.1%	.	.	?	.
Cc1ccc(S(=O)(=O)Nc2ccc(N=Nc3ccc(O)cc3)cc2)cc1	0.4%	8.3%[15.4 µM]	-19.5%	-26.8	-74.9*
O=C(NC(=S)Nc1ccc2c(c1)OCCO2)c1ccccc1	-0.6%	-30.7%	31.6µM*	-0.4	-10.0
CCCN1C(=O)C2(OCCO2)c2cc(Cl)ccc21	-0.2%	-4.8%	-5.6%	-9.2	-1.6
CN(C)c1ccc(CNC(=O)CCn2c(=O)c3cccn3c3ccc(F)cc32)cc1	?	.	.	-3.9	.
O=C(CN1C(=O)c2ccccc2S1(=O)=O)NCCSCc1cccc(Cl)c1	1.7%	-5.1%[15.4 µM]	-4.3%	-3.2	-96.2*
Cc1ccc(-c2noc(CCC(=O)NCCCN3CCN(c4cccc(Cl)c4)CC3)n2)cc1	1.2%	19.3%	10.2%[15.4 µM]	-64.0*	-9.4
CN(NC(=O)c1ccco1)c1nc2ccccc2nc1C(F)(F)F	0.8%	4.8%	-0.5%	8.6	-76.1*
Cn1c(=O)c([N+](=O)[O-])c(NCCCn2ccnc2)c2ccccc21	16.1%	8.5%[15.4 µM]	13.2%	-2.4	9.1
CCOc1cc(/C=C2\SC(=S)N(NS(=O)(=O)c3ccccc3)C2=O)ccc1O	-15.7%	-48.8%	25.1µM*	-18.0	5.0
Cc1ccsc1-c1nc(CSCC(=O)N2CCN(c3ccccc3)CC2)c(C)o1	4.2%	-40.8%	?	-5.5	-70.7*
Cc1nn(S(=O)(=O)c2cccs2)c(C)c1Sc1ccc([N+](=O)[O-])cc1	3.3%	-4.1%	25.1µM*	-5.0	-16.2
CCCN1C(=O)C2(c3ccccc31)c1c(oc3ccc(F)cc3c1=O)C(=O)N2CCCOC(C)C (stereo not given)	24.1%	.	.	.	.
COc1ccc(/C=N\NC(=O)c2ccccc2OC)cc1COc1c(F)c(F)c(F)c(F)c1F	-1.6%	-6.2%[15.4 µM]	39.8µM*	-18.8	-2.7
SMILES	RXFP1 agonist	gsp ag	gsp antagonist	RXFP1 antag	TSHR antag
Cc1ccccc1NC(=O)c1sc2nc3n(c(=O)c2c1C)N=C(c1ccccc1)CS3	-3.3%	.	.	7.8	.
COc1ccc(-c2nc3nc(C)cc(Nc4cccc(C(F)(F)F)c4)n3n2)cc1	31.6µM*	.	.	-2.2	9.3
Cc1ccc(OCC(O)CNC2CCCC2)c(C)c1 (stereo not given)	0.2%	-39.5%	12.2%	7.5	-8.8
CCOC(=O)c1c(NC(=O)CSc2nc3ccc(OC)cc3[nH]2)sc2c1CC(C)(C)NC2(C)C	0.0%	2.6%[15.4 µM]	-6.4%	-62.2*	-2.1
C(=N\Nc1nc2ccccc2[nH]1)/c1c[nH]c2ccccc12	0.0%	4.2%[15.4 µM]	39.8µM*	-25.5	-5.4
COc1ccc(Cn2c(=O)c3oc4ccccc4c3n(Cc3ccc(F)cc3)c2=O)cc1	3.4%	.	.	-11.3	.
NC(=O)c1ccc(NC(=O)CN2CCN(S(=O)(=O)c3ccc4c(c3)OCCO4)CC2)cc1	-2.2%	20.7%	50.1µM*	-6.8	14.6
O=C(Nc1ccsc1C(=O)O)c1cccc(Oc2ccccc2)c1	10.1%	22.2%[15.4 µM]	?	-80.3*	?
CCS(=O)(=O)c1nc2ccccc2n1CC(=O)Nc1ccccc1C(=O)OC	3.2%	.	.	1.0	.
COc1ccccc1CNC(=O)c1ccc2c(=O)n(CCCN3CCCC3=O)c(=S)[nH]c2c1	9.9%	2.4%[15.4 µM]	-6.5%	-64.8*	-3.1
COc1ccc(NC(=O)Cn2cnc3ccc(S(=O)(=O)N4CCC(C)CC4)cc3c2=O)cc1OC	-2.3%	.	.	.	.
COc1cc(C2Nc3ccccc3-c3nnc(SCc4ccc(C)cc4)nc3O2)cc(OC)c1O (stereo not given)	0.9%	.	.	-8.9	.
N#Cc1ccc(-c2ccc(OCC(=O)NN=Cc3ccncc3)cc2)cc1	.	7.6%	35.5µM*	-27.7	-12.6
COc1ccc(-c2c[n+](CC(=O)OC3CC(C)CCC3C(C)C)c3n2CCC3)cc1 (stereo not given)	-1.0%	-19.8%	13.5%	?	-15.2
COc1ccccc1CNC(=O)CN1C(=O)CSc2c1c(C)nn2-c1ccccc1	0.6%	.	.	.	.
Cc1ccc(NC(=O)c2ccc3c(SCC(=O)O)c4c(nc3c2)CCCC4)c(Br)c1	11.2%	12.6µM*	-22.4%	19.5	8.1
CCOC(=O)c1c(-c2ccccc2)oc2ccc(OCC)cc12	1.6%	9.1%	-8.8%	-12.6	-1.9
COc1ccc(C)cc1NC(=O)COC(=O)c1c(C)nn(-c2ccccc2)c1C	-0.5%	-42.7%	39.8µM*	-10.7	-30.5
O=C(COc1ccc2ccccc2c1)NNC(=O)Cc1cccc2ccccc12	4.2%	0.0%	-3.6%	-15.3	7.2
CCc1ccc(NC(=O)C2CCCN(S(=O)(=O)c3cnc[nH]3)C2)cc1 (stereo not given)	-2.4%	-18.9%	10.4%	-115.6*	-8.8
Cc1ccc(-n2nnc(C(=O)Nc3cc(F)ccc3F)c2C)cc1F	13.3%	.	.	-12.1	.
CCc1nonc1NC(=O)c1oc2ccc(Br)cc2c1C	25.1µM*!	-22.0%	10.3%	-14.0	-14.0
Cc1ccc(CN(C)CC(=O)Nc2ccc3c(c2)CCC3)cc1	-0.2%	25.8%	-5.2%	-64.2*	-2.1
CCN(C(=O)c1ccc2c(Cl)c3c(nc2c1)CCC3)c1cccc(C)c1	1.4%	.	.	.	-0.1
COc1cccc(Cn2c(=O)n(-c3cc(C)cc(C)c3)c(=O)c3oc4ccccc4c32)c1	-0.5%	.	.	4.4	.
CCN1CCc2c(sc(-n3cccc3)c2C(CCC(C)C)NC(=O)NCCC(=O)OC)C1 (stereo not given)	0.2%	.	.	10.9	.
CCOC(=O)c1cnc(-n2nc(C)cc2C)nc1Nc1ccc(O)cc1	0.4%	1.5%	11.2µM*	6.2	-0.8
CC(=O)Nc1cccc(NC(=O)CSc2nc3c(c(=O)n(C)c(=O)n3C)n2C)c1	28.2µM*	51.2%[15.4 µM]	17.1%	25.5	10.7
